Assays:
Assay type in all cases: functional
[1] = biological target: Solute carrier family 2, facilitated glucose transporter member 1 (Homo sapiens) (UniProt P11166); assay: ST_JUDE_LEISH: Cytotoxicity at 2uM final concentration against transgenic Leishmania Mexicana promastigotes LmGLUT1 that are glucose transport deficient and complemented with the human glucose transporter GLUT1. Activity is measured by DNA content using SYBR green in vitro
[2] = biological target: Hexose transporter 1 (Plasmodium falciparum) (UniProt O97467); assay: ST_JUDE_LEISH: Cytotoxicity at 2uM final concentration against transgenic Leishmania Mexicana promastigotes LmPfHT that are glucose transport deficient and complemented with the Plasmodium falciparum hexose transporter. Activity is measured by DNA content using SYBR green in vitro
[3] = biological target: Glucose transporter (Leishmania mexicana) (UniProt O61059); assay: ST_JUDE_LEISH: Cytotoxicity at 2uM final concentration against transgenic Leishmania Mexicana promastigotes LmGT2 that are glucose transport deficient and complemented with the L. Mexicana glucose transporter 2. Activity is measured by DNA content using SYBR green in vitro

Solute carrier family 2, facilitated glucose transporter member 1 (Homo sapiens), sequence (P11166 whole entry): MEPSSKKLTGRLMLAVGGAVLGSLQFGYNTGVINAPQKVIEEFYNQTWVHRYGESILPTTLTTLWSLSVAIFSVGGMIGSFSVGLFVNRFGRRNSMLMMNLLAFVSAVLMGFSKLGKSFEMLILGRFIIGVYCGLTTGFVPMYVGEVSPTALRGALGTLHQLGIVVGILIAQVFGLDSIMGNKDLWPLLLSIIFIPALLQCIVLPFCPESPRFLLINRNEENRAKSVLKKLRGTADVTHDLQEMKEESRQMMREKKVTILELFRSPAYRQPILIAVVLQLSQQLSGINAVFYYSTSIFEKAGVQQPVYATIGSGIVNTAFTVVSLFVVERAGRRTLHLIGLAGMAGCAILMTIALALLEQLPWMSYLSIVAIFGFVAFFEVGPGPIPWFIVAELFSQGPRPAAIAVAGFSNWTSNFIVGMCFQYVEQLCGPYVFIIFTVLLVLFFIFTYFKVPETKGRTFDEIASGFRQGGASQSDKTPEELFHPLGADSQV

| Structure (SMILES) | inhibition [1] [%] | inhibition [2] [%] | inhibition [3] [%] |
| --- | --- | --- | --- |
| Cc1nc(Cl)c2c(-c3ccccc3)csc2n1 | 0.55 | -0.74 | -0.21 |
| N#Cc1ccc(N/C(=N\c2ccc(-c3ccccc3)cc2)NCCc2c[nH]c3ccccc23)c(O)c1 | 9.42 | 8.49 | 8.99 |
| CCc1cc([C@H]2O[C@@H](n3cnc4c(NCC(c5ccccc5)c5ccccc5)nc(NCCNc5ccccn5)nc43)[C@H](O)[C@@H]2O)on1 | -1.61 | -0.53 | -2.53 |
| Cc1ccc(S(=O)(=O)N(CCCNCc2cccc(O)c2)c2ccccc2)cc1 | 9.85 | 6.1 | 7.86 |
| O=C(NC1CCN(CCC(NC(=O)c2ccccc2)c2ccc(Cl)c(Cl)c2)CC1)c1ccc(Cl)cc1 (stereo not given) | 3.39 | 2.33 | 1.88 |
